This excerpt belongs to a sample that is enriched for hits.
Marburg entry inh – inhibitors of Marburg virus binding or cell entry; Marburg virus pseudotyped entry inhibition, cell reporter; Potency, µM (titrated, usually from 37.8 µM), for the others: top-dose activity change, negative = inhibition, most hits filed as inhibitors; actives 1.8% (n = 300,000); AID 540276; calls by dose curve; tested in HEK293 cells; also: potency is read from the fitted curve at half-maximal effect; % is scaled to controls: 0 for no effect and ±100 for the full control effect
Vaccinia mCherry – inhibitors of vaccinia virus infection (mCherry reporter signal) | Vaccinia virus mCherry reporter infection, fluorescence | actives 0.63% (n = 310,000) | AID 720579 | Potency, µM (doses to about 36.5 µM), for inactives: at the highest dose activity change, negative = inhibition, actives largely listed as inhibitors; calls by dose curve; tested in A549 cells; also: potency is read from the fitted curve at half-maximal effect; % is scaled to controls: 0 for no effect and ±100 for the full control effect; nearly all actives have a fitted effect of over 35% in size
Shiga toxin inh – inhibitors of Shiga toxin in Vero cells | actives 9.2% (n = 290,000) | Vero cells, Shiga toxin protein synthesis inhibition reporter | inhibition, % at 38.7 µM; in the data active = inhibition mostly above about 28%, no sharp cut-off; inactive = mostly below about 43%; also: 0% is about no effect
Lassa entry inh – Lassa virus entry inhibition | Lassa virus pseudotype entry inhibition, cell reporter | Potency, µM (highest dose often 37.9 µM), for the others: top-dose activity change, negative = inhibition, actives largely listed as inhibitors | actives 1.2% (n = 300,000) | AID 540256; calls by dose curve; tested in HEK293 cells; also: potency is read from the fitted curve at half-maximal effect; % is scaled to controls: 0 for no effect and ±100 for the full control effect; nearly all actives have a fitted effect of over 50% in size
Vaccinia Venus – inhibitors of vaccinia virus (Venus reporter); Vaccinia virus Venus reporter expression, fluorescence; Potency, µM (doses to about 36.5 µM), for the others: at the top dose activity change, negative = inhibition, actives largely listed as inhibitors; actives 0.46% (n = 330,000); AID 720580; calls by dose curve; tested in A549 cells; also: potency is read from the fitted curve at half-maximal effect; % is scaled to controls: 0 for no effect and ±100 for the full control effect; nearly all actives have a fitted effect of over 30% in size
CHX counter – counter-screen for Shiga toxin inhibitors: cycloheximide protein synthesis inhibition | cell reporter, cycloheximide protein synthesis inhibition counterscreen | max response, % | actives 12% (n = 300,000) | AID 2314; in the data active = max response mostly above about 13%, no sharp cut-off; inactive = mostly below about 14%; also: read at 38.3 µM for the half of the compounds with a filed dose; 0% is about no effect
* hit, by the source's call; [ ] = remark or other dose.

For CC(=O)c1ccc(NC(=O)c2cc3sccc3n2Cc2ccc(F)cc2)cc1 the results were Marburg entry inh 5.3%[46.1 µM], Vaccinia mCherry -13.2%, Lassa entry inh -7.0%[46.1 µM] and Vaccinia Venus -11.1%.
CCc1nnc(NC(=O)C2=CCN(S(=O)(=O)c3ccc(F)cc3)CC2)s1 was read as Shiga toxin inh -6.8 and CHX counter 2.7.
For CCOC(=O)c1sc(Nc2ccc(OCC)cc2)nc1C the results were Shiga toxin inh 35.5 and CHX counter 16.0.
For O=C(Nc1ccc2c(c1)CCC2)c1cc(F)cc(F)c1 the results were Marburg entry inh -15.1%, Vaccinia mCherry -0.3%, Lassa entry inh -7.2% and Vaccinia Venus -14.9%.
Screening COc1ccc(NC(=O)C2CCN(S(=O)(=O)c3cn(C)cn3)CC2)cc1Cl returned Vaccinia mCherry -11.1%, Lassa entry inh 18.3%[46.1 µM] and Vaccinia Venus -3.5%.
For CCOC(=O)c1c(C)[nH]c(C=Nc2ccc(OC)cc2)c1O the results were Marburg entry inh 1.2%, Shiga toxin inh 84.4*, Lassa entry inh inconclusive, Vaccinia Venus -10.1% and CHX counter 20.5*.
CCCCn1c(C)cc2c(c1=O)C1O[C@](c3ccc(OC)cc3)(Cc3cc(OC)c(OC)cc31)O2 was read as Shiga toxin inh inactive and CHX counter 15.3*.
Screening CSc1ncccc1C(=O)N1CCOc2ccc(C(C)(O)CCn3cccn3)cc2C1 (stereo not drawn) returned Vaccinia mCherry inactive and Vaccinia Venus -1.3%.
Screening NC(=O)NC(=O)CSc1nc2sc(-c3ccccc3)cc2c(=O)n1-c1ccccc1 returned Marburg entry inh 4.0%[46.1 µM], Vaccinia mCherry inactive, Shiga toxin inh 19.9, Lassa entry inh -9.6%[46.1 µM], Vaccinia Venus -15.9% and CHX counter 11.0*.
`O=[N+]([O-])c1cccc(-c2ccc(/C=N/NC(=S)NCc3ccco3)o2)c1` gave Marburg entry inh inconclusive, Vaccinia mCherry -13.9%[7.34 µM], Shiga toxin inh 26.4, Lassa entry inh -27.1%, Vaccinia Venus -8.9%[7.34 µM] and CHX counter 5.5.
Screening O=C(Cc1ccccc1F)Nc1nc(-c2ccc(F)cc2)cs1 returned Marburg entry inh inconclusive, Vaccinia mCherry inconclusive, Shiga toxin inh 63.9*, Lassa entry inh 4.47µM*, Vaccinia Venus -7.7% and CHX counter 25.8*.
For COc1ccccc1[N+](=O)[O-] the results were Vaccinia mCherry -11.1% and Vaccinia Venus -10.5%.
Nc1ccc2nc(C(F)(F)F)[nH]c2c1 was read as Marburg entry inh 10.4%, Shiga toxin inh -6.2, Lassa entry inh -0.7% and CHX counter -0.5.
CCCCOc1ccc(CNC(=O)Cc2ccc(NC(=O)N3CCSc4ncccc43)cc2)cc1 was read as Vaccinia mCherry -11.3%, Lassa entry inh inconclusive and Vaccinia Venus -7.4%.
O=C(Cc1ccc(Cl)cc1)NCCc1cnc[nH]1 was read as Marburg entry inh -1.2%[46.1 µM], Vaccinia mCherry -13.1%, Shiga toxin inh -5.1, Lassa entry inh 22.1%[46.1 µM], Vaccinia Venus -10.4% and CHX counter -1.2.
Screening Cc1ccc(C)c(C(=O)N2CCC(C3(c4ccccn4)NC(=O)N(CC4CCCO4)C3=O)CC2)c1 (stereo not drawn) returned Vaccinia mCherry inactive and Vaccinia Venus -13.5%.
`O=C(O)c1ccc(NC2=C/C(=N/S(=O)(=O)c3ccccc3)c3ccccc3C2=O)cc1` gave Marburg entry inh 3.98µM*, Vaccinia mCherry inconclusive, Shiga toxin inh -11.4, Lassa entry inh 7.08µM*, Vaccinia Venus inconclusive and CHX counter -6.1.
`CCCCCC(=O)N1C[C@H](O)[C@@H](n2cc(C3CC3)nn2)C[C@@H]1c1ccc(Cl)cc1` gave Vaccinia mCherry -9.8% and Vaccinia Venus 2.3%.
C/C(=N\NC(=O)c1ccc(F)cc1)c1cccc(NC(=O)c2cccc(F)c2)c1 was read as Shiga toxin inh 35.1* and CHX counter 15.6*.
`CCOC(=O)C(=CN=C(N)Nc1nc2ccccc2o1)C(=O)OCC` gave Marburg entry inh inconclusive, Vaccinia mCherry inconclusive, Shiga toxin inh 31.4*, Lassa entry inh 1.1%, Vaccinia Venus -4.4% and CHX counter 13.5*.
`C=CCCC1CN(Cc2ccc(OC)cc2)S(=O)(=O)c2c(Oc3cc(C)c(C)c(C)c3)cccc2O1` (stereo not drawn) gave Lassa entry inh -16.9%[46.1 µM].
`CCCCn1c(SCC(=O)c2ccc(O)c(O)c2)nc2ccsc2c1=O` gave Marburg entry inh -7.9%, Vaccinia mCherry 22.4µM*, Shiga toxin inh -11.9, Lassa entry inh -7.5%, Vaccinia Venus inconclusive and CHX counter -3.9.
`COc1cc(C)ccc1OCCON1C(=O)CCC1=O` gave Marburg entry inh 19.3%[46.1 µM], Vaccinia mCherry -6.0%, Shiga toxin inh 55.3, Lassa entry inh -6.1%[46.1 µM], Vaccinia Venus -9.5% and CHX counter 31.6*.
CCc1nnc(NC(=O)CSc2nc(C)c3c(c2C#N)CCCC3)s1 was read as Marburg entry inh inconclusive, Shiga toxin inh 56*, Lassa entry inh inconclusive and CHX counter 64*.
Screening COc1ccc(-c2nc3c4ccccc4ccn3c2CN2CCOCC2)cc1OC returned Shiga toxin inh 73.7* and CHX counter 32.2*.
Screening CC(C)CC(=O)Nc1c2c(nn1-c1ccc(F)cc1)CS(=O)C2 (stereo not drawn) returned Shiga toxin inh 19.5 and CHX counter 24.4*.
O=C(Cn1cc(SCc2c(F)cccc2Cl)c2ccccc21)N1CCCC1 was read as Vaccinia mCherry -17.0%, Lassa entry inh -18.4%[46.1 µM] and Vaccinia Venus -21.2%.
`COc1ccc(-c2sc3ccccc3c2C#CCO)cc1` gave Vaccinia mCherry inconclusive, Shiga toxin inh 11.9, Vaccinia Venus inconclusive and CHX counter -0.9.
For O[C@@H]1CN(CC2CCCCC2)[C@@H](c2ccc(Cl)cc2)C[C@H]1n1cc(C2CC2)nn1 the results were Vaccinia mCherry inconclusive and Vaccinia Venus 14.1µM*.
O=C(Nc1cccc(C(F)(F)F)c1)C(=O)N1CCCCC1 was read as Marburg entry inh 17.4%[46.1 µM], Vaccinia mCherry -10.6%, Shiga toxin inh 23.7, Lassa entry inh -23.4%[46.1 µM], Vaccinia Venus -18.3% and CHX counter 11.2*.
Screening CCn1c(C)nc2cc(C(=O)N=Nc3c(O)[nH]c4ccccc34)ccc21 returned Marburg entry inh -4.6%, Shiga toxin inh 6.3, Lassa entry inh -0.9% and CHX counter 2.2.
For O=C(COC(=O)c1ccc(Br)cc1)NCCN1C(=O)CSC1=O the results were Marburg entry inh 17.0%[46.1 µM], Vaccinia mCherry inactive, Shiga toxin inh -6.8, Lassa entry inh 11.9%, Vaccinia Venus -0.7% and CHX counter 0.3.
For CN1Cc2c(N3CCOCC3)nc3sc(C(=O)c4ccc(Br)cc4)c(N)c3c2CC1(C)C the results were Marburg entry inh inconclusive, Vaccinia mCherry 6.31µM*, Shiga toxin inh -18.5, Lassa entry inh inconclusive, Vaccinia Venus -25.6% and CHX counter -2.0.

Screening results: PubChem, National Center for Advancing Translational Sciences (NCATS)
